FBW7 activator: human FBW7 E3 ligase activation, primary screen; 0.13% of 650,000 active; AlphaScreen FBW7–phospho-cyclin E peptide binding, activator screen; normalized activity (activation), % at 26.1 µM; Q969H0; in the data active means normalized activity above about 1.9%;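 further: purified mutant Fbw7 with reduced substrate affinity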
Target sequence (Q969H0 whole entry, looked up): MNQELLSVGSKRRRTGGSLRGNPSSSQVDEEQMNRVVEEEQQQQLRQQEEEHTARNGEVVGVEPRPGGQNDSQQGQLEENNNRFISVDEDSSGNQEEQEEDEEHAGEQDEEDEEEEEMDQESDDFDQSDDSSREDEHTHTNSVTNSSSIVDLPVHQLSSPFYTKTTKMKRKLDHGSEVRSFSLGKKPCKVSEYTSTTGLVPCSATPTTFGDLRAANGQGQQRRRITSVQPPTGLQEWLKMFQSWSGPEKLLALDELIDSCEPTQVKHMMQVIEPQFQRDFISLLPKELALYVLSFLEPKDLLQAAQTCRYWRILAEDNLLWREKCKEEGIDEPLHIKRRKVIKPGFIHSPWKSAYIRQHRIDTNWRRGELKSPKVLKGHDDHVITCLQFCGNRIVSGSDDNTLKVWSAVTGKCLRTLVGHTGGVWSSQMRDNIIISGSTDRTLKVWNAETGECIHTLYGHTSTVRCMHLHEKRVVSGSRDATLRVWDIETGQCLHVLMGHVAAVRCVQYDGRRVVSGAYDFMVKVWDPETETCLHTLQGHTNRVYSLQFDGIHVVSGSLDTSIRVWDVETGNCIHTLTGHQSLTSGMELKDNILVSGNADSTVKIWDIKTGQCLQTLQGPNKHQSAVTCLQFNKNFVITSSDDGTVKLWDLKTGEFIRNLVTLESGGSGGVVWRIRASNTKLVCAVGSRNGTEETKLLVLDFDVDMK
TEAD-YAP inh: TEAD-YAP interaction inhibition; HEK-TIYL cells, TEAD-Gal4/YAP UAS-luciferase luminescence; inhibition, % at 9.12 µM; 1.4% of 640,000 active; in the data active means inhibition above about 32%;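 further: 0% = median of test compound wells and 100% = reference inhibitor wells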
MITF primary: blocks human microphthalmia-associated transcription factor. O75030. AlphaScreen MITF homodimerization, bead proximity signal. 0.91% of 650,000 active. inhibition, % at 2.6 µM; in the data active means inhibition above about 50%;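 further: 0% = vehicle wells with protein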
GPR151 activ: human GPR151 activation. 1% of 650,000 active. AID 1508602. activation, % at 11.2 µM. PathHunter beta-arrestin GPR151 cells, luminescence. Q8TDV0; in the data active means activation above about 4.9%;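 further: 0% = median of compound wells and 100% = cells with positive control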
* hit, by the source's call. Hits are enriched below; roughly 3.4% of the tested compounds scored in any of these assays.

SMILES | FBW7 activator | TEAD-YAP inh | MITF primary | GPR151 activ
CCOC(=O)C1CCN(c2c(NCc3ccc(F)cc3)c(=O)c2=O)CC1 | 0.1 | 64.3* | 12.2 | -1.7
NC(=O)c1ccccc1Nc1cc(NC(=O)Cc2ccc([N+](=O)[O-])cc2)ncc1C(F)(F)F | 0.0 | 96.2* | 1.8 | 1.0
Cc1[nH]c(C(=O)NN)c(C)c1C(=O)NC1CCCCC1 | -0.1 | 2.6 | 0.5 | 1.8
CN1/C(=C/c2cccc[n+]2C)C=Cc2ccccc21 | 0.0 | 71.4* | 11.7 | 2.7
CN(C)c1ccc(-c2nc3ccc(N)cc3[nH]2)cc1 | -0.1 | 78.1* | 20.6 | -9.2
c1ccc(Nc2nc(NCCN3CCOCC3)c3ncn(-c4ccsc4)c3n2)cc1 | -0.1 | 54.6* | -0.5 | 0.6
O=C(/C=C/c1ccc2c(c1)OCCO2)c1ccccc1 | 0.0 | -54.6 | -0.9 | -1.1
CCOC(=O)C(O)(c1ccc(N(CC)C(=O)c2ccccc2)cc1)C(F)(F)F (configuration not stated) | 2.6* | 3.2 | 18.1 | -1.5
COc1ccc(OC)c(S(=O)(=O)Nc2ccc(OCc3ccccc3)cc2)c1 | 0.6 | -2.3 | 4.3 | 1.8
CCCNC(=O)c1ccccc1NC(=O)c1ccc(OC)cc1 | 0.1 | 3.5 | -14.7 | 2.9
Cc1cc(C(=O)COC(=O)c2cccnc2Cl)c(C)n1Cc1cccs1 | 0.0 | 47.0* | 5.2 | -0.3
CCCC(=O)Nc1nnc(S(=O)(=O)N(CC)c2ccc(Cl)cc2)s1 | -0.1 | 10.9 | 6.1 | -0.5
CCC(C)C1(c2ccccc2)SC(NC(C)=O)=NN1C(C)=O (configuration not stated) | 0.5 | 38.1* | 9.4 | -1.2
COc1cc(NS(=O)(=O)c2ccc3[nH]c4c(c3c2)CCCC4)cc(OC)c1OC | 0.2 | 55.3* | 6.3 | 1.1
COC(=O)CCC(=O)Nc1ccc(-c2nc3ccc(C)cc3s2)cc1 | -0.1 | 72.4* | -1.1 | -1.8
CCOc1ccc(CC(=O)NCc2ccccc2)cc1 | -0.1 | 37.4* | -1.9 | 0.5
CC(C)n1c(O)c(N=NC(=O)Cc2csc(N3CCOCC3)n2)c2ccccc21 | -0.3 | 82.3* | 16.9 | -1.4
CCc1ccc(Nc2nc(-c3sc(C)nc3C)cs2)cc1 | 0.4 | 47.3* | 12.0 | -1.9
CCCCN(CCCC)c1nc(N)ncc1[N+](=O)[O-] | 0.0 | 34.3* | 3.4 | 1.0
COc1ccc(Cc2noc(-c3ccc([N+](=O)[O-])o3)n2)cc1OC | -0.1 | 66.7* | 21.5 | 0.0
COc1ccccc1/C=N/NC(=S)Nc1ccccc1OC | -0.1 | 46.1* | -4.5 | 1.4
COc1cccc(OC)c1C(=O)Nc1ccc(-c2cn3c(C)csc3n2)cc1 | 0.3 | 38.1* | -21.7 | 2.4
CC(=O)Nc1ccc(NC(C)=O)c2c1C(=O)c1c(NC(C)=O)ccc(NC(C)=O)c1C2=O | -0.1 | 1.1 | 82.0* | 1.5
COc1ccc2cc(CN(Cc3ccco3)C(=O)Nc3ccccc3OC)c(=O)[nH]c2c1 | 0.0 | 53.6* | 15.6 | -1.0
CN1CCN(c2ccc(-c3cc(C(=O)NCc4nc5ccccc5[nH]4)ccn3)cc2)CC1 | -0.1 | 87.7* | -0.5 | -1.8
SMILES | FBW7 activator | TEAD-YAP inh | MITF primary | GPR151 activ
O=C(Cc1ccccc1)NCCS(=O)(=O)N1CCN(CCc2ccccc2)CC1 | 0.1 | 6.8 | 7.4 | 1.3
COc1cccc(-c2cc3nc(C4CCCNC4)cc(N)n3n2)c1 (configuration not stated) | -0.2 | 36.8* | -9.5 | -0.5
CCCC(=O)NC(=S)Nc1ccc2[nH]c(=O)[nH]c2c1 | 0.2 | 7.5 | 9.6 | 0.3
CC(=O)c1cccc(-c2nc(NCCCN3CCCC3=O)c3ncn(CCN4CCCC4=O)c3n2)c1 | -0.1 | 0.1 | -6.9 | -1.1
COc1cc(CNc2ccc3c(c2)ncn3C)cc(OC)c1OC | -0.1 | 63.0* | -5.9 | -0.7
N#CCCN(C(=O)CCl)c1ccc(F)cc1 | -0.2 | 82.1* | 3.1 | 0.3
CCOc1ccc(C(=O)CSCCC(=O)O)cc1 | 0.1 | 34.7* | 6.6 | 0.3
CCCNc1ccnc2c(-c3cccc(/C=C/C(=O)O)c3)cnn12 | -0.2 | 63.9* | -18.9 | -1.0
CC(C)(C)c1ccccc1Nc1ncnc2sccc12 | -0.3 | 1.9 | -7.5 | 0.6
O=C(c1cccc([N+](=O)[O-])c1)n1cc(Cl)cn1 | 0.1 | 1.6 | 4.8 | -0.3
O=C(N/N=C/C1CC2CCC1C2)c1ccc([N+](=O)[O-])cc1 (configuration not stated) | 0.0 | 10.2 | 13.7 | -1.0
COc1ccc(N2CCN(Cc3ccc(Br)o3)CC2)cc1 | -0.1 | 6.0 | 52.5* | -1.3
CC(C(=O)N/N=C/c1cc([N+](=O)[O-])ccc1O)n1nnc2ccccc21 (configuration not stated) | -0.2 | 6.2 | 86.2* | -0.6
CCc1c(C)sc(NC(=O)c2cc3n(n2)C(C(F)(F)F)CC(c2ccc(C)cc2)N3)c1C#N (configuration not stated) | -0.1 | -0.6 | 10.1 | 1.0
CCOC(=O)N1CCN(C(=O)c2ccc(Cn3c(=S)[nH]c4ccccc4c3=O)cc2)CC1 | 0.0 | 45.3* | -6.4 | -0.7
O=C(COC(=O)c1ccc(F)cc1F)Nc1ccc(OC(F)F)cc1 | 0.6 | -1.6 | 17.0 | 3.2
Cc1ccnc(NC(=O)CCC(=O)N(CC(=O)NC(C)(C)C)c2ccc(C(C)C)cc2)c1 | 0.1 | 1.5 | 7.0 | -0.7
O=C1CCCN1CCCNc1nc(-c2ccc(N3CCOCC3)nc2)nc2c1ncn2-c1ccccc1 | -0.1 | 47.9* | 5.3 | 1.2
Cc1ccc(C2CC(c3cccs3)=NN2C(=O)CSc2nnc(CNC(=O)c3ccco3)n2CCc2ccccc2)cc1 (configuration not stated) | -0.1 | 6.6 | -5.4 | -0.8
Oc1cccc(C=Nc2ccccc2O)c1 | 0.0 | -3.0 | -10.2 | -1.2
N#CCCn1nc(-c2cccs2)oc1=S | -0.1 | 8.5 | -2.1 | 1.5
Cc1c(C(=O)Nc2ccc(Oc3ccccc3)cc2)sc2ncn(CC(=O)Nc3ccc(C(C)C)cc3)c(=O)c12 | 0.1 | 1.1 | 7.8 | -0.3
COc1ccc(C(=O)NC(c2ccccc2Cl)c2cc(Cl)c3cccnc3c2O)cc1 (configuration not stated) | -0.1 | 8.4 | 10.6 | 0.0
O=C1c2ccccc2C(=O)c2cc(S(=O)(=O)O)c(O)cc21 | -1.0 | -0.3 | 64.5* | -1.0
CC(C)(C)/C(=C\c1nc2ccccc2[nH]c1=O)NN | 0.0 | 80.6* | 3.2 | -6.2
Oc1ccc2oc(-c3ccccc3)nc2c1 | -0.1 | 48.6* | 6.6 | -2.6
COc1ccc(CN2CCc3ccccc3C2)c(OC)c1 | 0.0 | 14.4 | 48.6 | -1.6
CC1=C(C(=O)OC(C)C)C(c2ccc(Br)cc2)NC(=O)N1 (configuration not stated) | -0.1 | -4.0 | 3.9 | -0.5
COC(C(=O)Nc1ccnn1C1CCN(Cc2ccc(C)cc2C)CC1)c1ccccc1 (configuration not stated) | -0.1 | 4.6 | 8.8 | -0.3
